# Assay results reported in the emibetuzumab library of Makowski et al. (2022).
# This is one part of the list. How many sequences the whole screen found active is unknown.
# B1: VH:VL chains; a variant is named by its letters at X, in order (parent)
# chain 1: QVQLVQSGAEVKKPGASVKVSCKASGYTFTDYXMHWVRQAPGQGLEWMGXVNPNXXXTTYNQKFEGRVTMTTDTSTSTAYMELRSLRSDDTAVYYCARXNXLDXWGQGTTVTVSS
# chain 2: DIQMTQSPSSLSASVGDRVTITCSVSSSVSSIYLHWYQQKPGKAPKLLIYSTSNLASGVPSRFSGSGSGTDFTLTISSLQPEDFATYYCQVYSGYPLTFGGGTKVEIK
# Variants of: B1
# Assay: yeast display scFab, FACS + sequencing
# Conditions: with MET
# Method in brief: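 A yeast surface library of scFab variants carrying heavy-chain CDR mutations went through two magnetic enrichment rounds on Protein A beads coated with HGFR-Fc, then FACS. For sorting, cells were labelled for 3 h at room temperature with 1 nM HGFR-Fc and anti-Myc in PBSB containing 1% milk, and the top 50% of antigen-positive cells were gated. Input and round-3 sorted populations were deep sequenced in two replicates. A sequence was called an antigen binder if it appeared in both antigen-positive samples and a non-binder if it appeared only in the input.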
row,Variant,antigen binding call
1,YRRRGSGF,binds
2,YRTRGSGF,binds
3,YRRRGAWF,binds
4,YRRRGAGF,binds
5,FTKASYVY,no binding
6,VEARGDWV,no binding
7,STRKSYAA,no binding
8,STKAASWV,no binding
9,YRERNAAA,no binding
10,FRERGYGA,no binding
11,YRERGAAA,binds
12,STGTGALA,no binding
13,FRERGALA,binds
14,VTGGDALA,no binding
15,YRERGALA,binds
16,FTGGDALA,binds
17,FRERGDGA,no binding
18,SGRGNSVD,no binding
19,VEEEGDVA,no binding
20,STEEGDWV,no binding
21,AEGTNAGD,no binding
22,VETGNDAV,no binding
23,FRERNAAA,no binding
24,YRERGSAA,binds

row,Variant,antigen binding call
1,FRGRGALA,binds
2,FRERGAAA,binds
3,FEEGTDWY,no binding
4,DGGKNDAV,no binding
5,YRARSFGD,no binding
6,YRAGGAGY,binds
7,SRARDFGY,no binding
8,YRARSFGS,binds
9,YGETGFGS,no binding
10,YAAGSFGY,no binding
11,YRAGGFGY,binds
12,YRAGGFGS,binds
13,DRAGDAGY,no binding
14,SEARSSGF,no binding
15,YATEAFSD,no binding
16,YAKGDDAS,no binding
17,DEGGGDGA,no binding
18,DAGKSDWY,no binding
19,YAEESDVA,no binding
20,DTGTGALV,no binding
21,YRAGGVGS,binds
22,YRARGAGY,binds
23,YRAGGYGY,binds
24,YRARGSGY,binds

row,Variant,antigen binding call
1,YRARGYVY,no binding
2,DTKAADWY,no binding
3,VKEGGDVV,no binding
4,YKGKDSSV,binds
5,YGRTSAAV,no binding
6,VEGTSSSV,no binding
7,YKRESSSV,binds
8,YKRESAAV,binds
9,YERESAAV,no binding
10,YAGKDDWV,no binding
11,FEGGTDVV,no binding
12,YKGRGAGF,binds
13,YKGRGYGF,no binding
14,YKGRGSAF,binds
15,YKGRGAAF,binds
16,DAGRSDLV chain 1 R67H,no binding
17,SAGEGDVY,no binding
18,FAKEGFWD,no binding
19,VRTADVGV,no binding
20,VRTRSSGV,binds
21,VRERGDGV,no binding
22,VRTRGSGV,binds
23,VETRSSSV,no binding
24,VETEGSGV,no binding

row,Variant,antigen binding call
1,DGGTNAGD,no binding
2,YTTGGSSA,no binding
3,YTEKGVGV,no binding
4,VAEKGSSA,no binding
5,DATGGSSV,no binding
6,YRTGGSSV,binds
7,YREKGSSA,binds
8,YREKGSSV,binds
9,DREEGSSA,no binding
10,DTKRTAVA,no binding
11,ATTKSAGD,no binding
12,YRRGGFGV,binds
13,DARGGFGV,no binding
14,YRRGSVGV,no binding
15,DREEGVGV,no binding
16,YRGKDVGV,binds
17,YRRGGAGV,binds
18,YRRGGVGV,binds
19,VEGGGDVV,no binding
20,SEEEGASV,no binding
21,YKARGAWD,binds
22,YAARGAWD,no binding
23,YKAGGAWD,binds
24,YKARGSLV,binds

row,Variant,antigen binding call
1,YKGRGSLY,binds
2,YKGRGALY,binds
3,SKERGSLV,no binding
4,YKGRAALY,no binding
5,YKARGSLY,binds
6,DKEGGSLV,no binding
7,ATGRADWA,no binding
8,VTETGDSV,no binding
9,YTGEDDVY,no binding
10,YAGKSAGD,no binding
11,YRGKASGD,binds
12,YTGTSAGD,no binding
13,YRGKAAGD,binds
14,YRRRGSWA,binds
15,FRRRGAWA,binds
16,YRRRGAWA,binds
17,FRRKDDWA,no binding
18,YRRRGYWA,binds
19,ATGEDDVY,no binding
20,DEGGTDGY,no binding
21,FARKGDGV,no binding
22,YRRRGDWA,binds
23,SARRGDWA,no binding
24,YRREGDWA,no binding

row,Variant,antigen binding call
1,YRRRGVWA,binds
2,DATGGDGV,no binding
3,FRRGGSAF,binds
4,FRRRGAVD,binds
5,FARGGDAV,no binding
6,FAGRGALD,no binding
7,FRRRGALD,binds
8,FRRRGAAD,binds
9,FARKSYGA,no binding
10,AETKGDGV,no binding
11,YGTATFLV,no binding
12,VRTKDFSY,no binding
13,FGATSFSV,no binding
14,FAGGDYGS,no binding
15,DTAGDAVV,no binding
16,FARGGSAD,no binding
17,YRRRGSAD,binds
18,FRRGGSAD,binds
19,DARGGSAD,no binding
20,FRRRGSAD,binds
21,YRAKGSVD,binds
22,YRRKGSVD,binds
23,YRAGDSVD,binds
24,DRAGDSVD,no binding

row,Variant,antigen binding call
1,SKGKGAVA,no binding
2,YKGKGSVV,binds
3,FKGRGAVD,binds
4,VKGAGSVV,no binding
5,FKGKGAVA,no binding
6,YKTRSAVA,binds
7,YTTGGAVA,no binding
8,YKTGNDVA,no binding
9,YAGTGAVA,no binding
10,YKGKGAVA,binds
11,DTKAASWA,no binding
12,FKAGGAVA,binds
13,YKGKGSVA,binds
14,FKGEGDVA,no binding
15,AATGSAWA,no binding
16,DAARGAGD,no binding
17,DAGEAAGD,no binding
18,DRTTNAGD,no binding
19,DKGGAAGD,no binding
20,FRGGSAVD,binds
21,DRAGGAGD,binds
22,DRGEGAGD chain 1 G42D,binds
23,DAGGGAGD,no binding
24,DRGRDAGD,no binding

row,Variant,antigen binding call
1,DRGGSAGD,binds
2,VRGGSDVD,no binding
3,FAGRDVGV,no binding
4,SGKGGSAY,no binding
5,FTGGAAGD,no binding
6,FRGGSAGD,binds
7,FRGADFGD,no binding
8,FRKGSAVD,binds
9,DAGGADAY,no binding
10,FTGGASGV chain 1 V111I,no binding
11,YGGGGASV,binds
12,YEGGGFSV,no binding
13,VKGRAFSV,no binding
14,VKGRGASV,binds
15,YKAGDVSV,no binding
16,VEGTSASV,no binding
17,YGGGGDVV,no binding
18,YKGRGASV,binds
19,YKAKGASV,binds
20,SEEGTDWY,no binding
21,DAGGAAAD,no binding
22,YEGTGAGA,no binding
23,VKGRSFLV,no binding
24,YKGRSASV,binds

row,Variant,antigen binding call
1,YAGRGASA,no binding
2,YKGRGASD,binds
3,YKRRSASA,binds
4,YKGRGASA,binds
5,VKGRSDWV,no binding
6,FKRRSVGA,no binding
7,YAGRGDSA,no binding
8,VERGTYGV,no binding
9,AKTKSDWV,no binding
10,VTTRDDSD,no binding
11,VAGTGDWY,no binding
12,DTEGDAGD,no binding
13,VTGESDWY,no binding
14,FRGEGFSV,no binding
15,FRKGGSGV,binds
16,FRGGGSGV,binds
17,FRGGGFVV,no binding
18,FRGEGALV,binds
19,FRGKGSGV,binds
20,VTGEGALV,no binding
21,FRGKGFGV,no binding
